Each structure is given as a SMILES string.

In the first test the target is T1, Aspartate--tRNA(Asp/Asn) ligase (Mycobacterium tuberculosis (strain ATCC 25618 / H37Rv)) (UniProt P9WFW3). Note: in the data most compounds retested in dose-response had high values.
T1 sequence (whole entry): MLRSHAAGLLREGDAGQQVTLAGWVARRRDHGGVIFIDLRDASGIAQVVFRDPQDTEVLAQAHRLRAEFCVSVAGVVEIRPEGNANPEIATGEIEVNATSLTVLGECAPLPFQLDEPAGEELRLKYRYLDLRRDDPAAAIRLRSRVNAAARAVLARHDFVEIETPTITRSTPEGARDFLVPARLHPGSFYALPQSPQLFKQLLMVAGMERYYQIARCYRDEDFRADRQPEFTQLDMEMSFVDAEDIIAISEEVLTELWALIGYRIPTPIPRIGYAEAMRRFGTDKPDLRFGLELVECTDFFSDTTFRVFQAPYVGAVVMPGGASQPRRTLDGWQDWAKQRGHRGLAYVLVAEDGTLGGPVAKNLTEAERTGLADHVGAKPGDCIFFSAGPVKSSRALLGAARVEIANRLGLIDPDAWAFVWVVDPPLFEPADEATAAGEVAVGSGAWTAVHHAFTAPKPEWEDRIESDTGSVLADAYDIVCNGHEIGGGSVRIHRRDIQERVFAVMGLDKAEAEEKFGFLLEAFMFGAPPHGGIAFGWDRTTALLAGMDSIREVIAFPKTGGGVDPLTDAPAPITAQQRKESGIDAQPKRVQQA
The experiment in a line: Assay for Asp RNA synthetase-1 from Mycobacterium tuberculosis. The test is classed as functional. On the set-up: scale not given: direction of the effect not stated beside the values. The following applies: 30 µM.
Regarding `CCC(C)[C@H](NC(=O)c1cc(Br)ccc1-n1cnnn1)C(=O)OC` (stereo not given in full), the Percent Effect is -2%.

As for `Cc1cn2c(n1)CCC(NC(=O)c1nc(C)ncc1Cl)C2` (stereo not given), the Percent Effect was 1.79%.

For the molecule `Cn1ccc(C(=O)NC2CCC23CCN(C(=O)N2CCCC2)CC3)c1` (stereo not given), the Percent Effect was -3.32%.

`Cc1ccc(-n2nnc(CC(=O)N3CCSCC3)c2C)cc1`: the Percent Effect came to 2.79%.

For the molecule `CCOc1ccc(-n2nnc(C(=O)O)c2-c2ccccn2)cc1`, the Percent Effect was found to be 12%.

As for `O=C(c1cccnc1O)N(Cc1ccsc1)CC1CCCO1` (stereo not given), the Percent Effect is -1.37%.

Take `COc1ccc(C2=C(C)C(N3CCc4ccccc43)=NS2(=O)=O)cc1`: the Percent Effect was -2.38%.

With `COc1ccccc1CN1CCC2(CC1)CC(Oc1ccccn1)CO2` (stereo not given), the Percent Effect was determined as 1.6%.

Regarding `COC(=O)CCNC(=O)C1CC(=O)N(C2CCCC2)C1` (stereo not given), the Percent Effect was determined as 0.859%.

With `CCC(CO)NC(=O)c1ccc2ccc(N(C)CC3CC3)n2c1` (stereo not given), the Percent Effect was -2.57%.

Turning to `COc1ccc(C(=O)NS(=O)(=O)c2cncc(Br)c2)cc1OC`, the Percent Effect is 0.457%.

For the molecule `COCCC(=O)Nc1ccnc(Oc2ccccc2)c1`, the Percent Effect worked out at 13.9%.

As for `O=C(NCCc1nnc2n1CCC2)NC1(c2cccc(F)c2)CC1`, the Percent Effect is 3.98%.

As for `CCOC(CC)C(=O)NCc1ccnc(Oc2ccc(F)cc2)c1` (stereo not given), the Percent Effect was 0.301%.

Consider `CC(=O)c1ccc(C(=O)NCCCOC(C)c2ccccc2)s1` (stereo not given), for which the Percent Effect was -4.7%.

As to `CO[C@H]1CCN(Cc2cccc(C)n2)[C@@H]2CN(Cc3cccnc3)C[C@H]12`, the Percent Effect is -0.57%.

For the molecule `Cn1cc(-c2csc(N3CCN(C(=O)OC(C)(C)C)CC3)n2)cn1`, the Percent Effect was determined as 0.501%.

Turning to `CC(NC(=O)N(C)Cc1ccsc1)c1ccc2c(c1)CCC(=O)N2` (stereo not given), the Percent Effect is -2.72%.

Consider `CC(C)(C)c1noc(CN2CCN(C(=O)c3cccs3)CC2)n1`, for which the Percent Effect was determined as 0.425%.

Regarding `CC(=O)Nc1nc(C(=O)N2CCCC2c2noc(C)n2)cs1` (stereo not given), the Percent Effect came out at 0.425%.

On to `Cc1noc(C)c1C(=O)NCc1ccc(N2CCOC(C)C2)nc1` (stereo not given), for which the Percent Effect was -1.75%.

Consider `c1csc(CN2C[C@@H]3OCCN(CC4CCCO4)[C@@H]3C2)c1` (stereo not given in full), for which the Percent Effect is -2.14%.

Turning to `Cc1cc(C)c(CNC(=O)NCC2CCCN2C)c(=O)[nH]1` (stereo not given), the Percent Effect was -1.7%.

Turning to `Cc1ccc(C(=O)N2CCCC(NC(=O)C(C)C)C2)c(O)c1` (stereo not given), the Percent Effect came to 7%.

For the molecule `CC(C)(C)C(O)CN1CCN(C(=O)c2cccc3[nH]ncc23)CC1` (stereo not given), the Percent Effect was -5.46%.

As to `CCN(C)c1ncnc2c1CCN(Cc1csc(C)n1)CC2`, the Percent Effect is -3.19%.

Turning to `O=C(COCc1ccccc1Cl)N1CCCC(n2cccn2)C1` (stereo not given), the Percent Effect was -1.04%.

Take `O=C(NCCn1ccc(-c2ccccn2)n1)c1ccncc1`: the Percent Effect was -6.73%.

As for `CN(C(=O)NCc1ccncc1)C1CCN(c2ccccc2)C1=O` (stereo not given), the Percent Effect was -3.08%.

On to `Cc1noc(C2CCN(C(=O)CCNS(C)(=O)=O)CC2)n1`, for which the Percent Effect is -0.989%.

Regarding `COc1cccc(CNC(=O)CC2CSc3ncc(C)c(=O)n32)c1` (stereo not given), the Percent Effect came to 1.5%.

`O=C(NCCNC(=O)c1scnc1Cl)c1ccccc1`: the Percent Effect stood at 2.84%.

Take `COc1cccc(N2CCN(C(=O)[C@H](O)C3CCCCC3)CC2=O)c1`: the Percent Effect was -3.25%.

With `Cc1noc([C@@H]2C[C@H]3OCC[C@H]3N(S(C)(=O)=O)C2)n1`, the Percent Effect was -0.616%.

Regarding `CC(C)c1cnc(CNc2c(F)cccc2-n2cccn2)o1`, the Percent Effect is -0.919%.

As for `CCc1ccc(S(=O)(=O)Nc2cc(OC)c(OC)cc2C(=O)O)s1`, the Percent Effect turned out to be 5.87%.

`CCC(=O)N1CCN(Cc2cc(-c3ccncc3)nn2C)CC1`: the Percent Effect was -0.849%.

Turning to `CCOc1ccnc(N2CCN(C(=O)c3cccc(C#N)c3)CC2)n1`, the Percent Effect was -3.26%.

`Cc1cnn(CCC(=O)N2CCCN(c3ncccc3C#N)CC2)c1`: the Percent Effect was -6.54%.

For the molecule `O=C1[C@H]2CC[C@H](CN(S(=O)(=O)c3ccccc3)C2)N1Cc1cscn1`, the Percent Effect stood at 1.23%.

Another test addresses Shiga toxin 2 (Escherichia coli O157:H7) (UniProt P09385+P09386). The test is described as follows: E. coli 0.157:H7 Shiga Toxin SOP - stx2 screening assay. In kind it is functional. On the set-up: scale not given: direction of the effect not stated beside the values. The following applies: 30 µM.
Regarding `CCC(C)[C@H](NC(=O)c1cc(Br)ccc1-n1cnnn1)C(=O)OC` (stereo not given in full), the Percent Effect is -22.1%.

In the case of `Cc1cn2c(n1)CCC(NC(=O)c1nc(C)ncc1Cl)C2` (stereo not given), the Percent Effect worked out at 12.5%.

In the case of `Cn1ccc(C(=O)NC2CCC23CCN(C(=O)N2CCCC2)CC3)c1` (stereo not given), the Percent Effect is -4.99%.

Take `Cc1ccc(-n2nnc(CC(=O)N3CCSCC3)c2C)cc1`: the Percent Effect was -35.4%.

Regarding `CCOc1ccc(-n2nnc(C(=O)O)c2-c2ccccn2)cc1`, the Percent Effect is -8.4%.

Take `O=C(c1cccnc1O)N(Cc1ccsc1)CC1CCCO1` (stereo not given): the Percent Effect is -27.4%.

On to `COc1ccc(C2=C(C)C(N3CCc4ccccc43)=NS2(=O)=O)cc1`, for which the Percent Effect is -24.6%.

As to `COc1ccccc1CN1CCC2(CC1)CC(Oc1ccccn1)CO2` (stereo not given), the Percent Effect was -0.702%.

Consider `COC(=O)CCNC(=O)C1CC(=O)N(C2CCCC2)C1` (stereo not given), for which the Percent Effect is -13.4%.

In the case of `CCC(CO)NC(=O)c1ccc2ccc(N(C)CC3CC3)n2c1` (stereo not given), the Percent Effect is -33%.

As for `COc1ccc(C(=O)NS(=O)(=O)c2cncc(Br)c2)cc1OC`, the Percent Effect came out at 3.4%.

`COCCC(=O)Nc1ccnc(Oc2ccccc2)c1`: the Percent Effect was -27.8%.

Turning to `O=C(NCCc1nnc2n1CCC2)NC1(c2cccc(F)c2)CC1`, the Percent Effect is -25%.

Consider `CCOC(CC)C(=O)NCc1ccnc(Oc2ccc(F)cc2)c1` (stereo not given), for which the Percent Effect amounted to 5.28%.

Regarding `CC(=O)c1ccc(C(=O)NCCCOC(C)c2ccccc2)s1` (stereo not given), the Percent Effect is -71.8%.

For `CO[C@H]1CCN(Cc2cccc(C)n2)[C@@H]2CN(Cc3cccnc3)C[C@H]12`, the Percent Effect was -14.4%.

In the case of `Cn1cc(-c2csc(N3CCN(C(=O)OC(C)(C)C)CC3)n2)cn1`, the Percent Effect was -1.73%.

As to `CC(NC(=O)N(C)Cc1ccsc1)c1ccc2c(c1)CCC(=O)N2` (stereo not given), the Percent Effect was determined as 29%.

`CC(C)(C)c1noc(CN2CCN(C(=O)c3cccs3)CC2)n1`: the Percent Effect was 6.49%.

Consider `CC(=O)Nc1nc(C(=O)N2CCCC2c2noc(C)n2)cs1` (stereo not given), for which the Percent Effect was -22.5%.

For `Cc1noc(C)c1C(=O)NCc1ccc(N2CCOC(C)C2)nc1` (stereo not given), the Percent Effect is -60.1%.

In the case of `c1csc(CN2C[C@@H]3OCCN(CC4CCCO4)[C@@H]3C2)c1` (stereo not given in full), the Percent Effect was 7.71%.

Turning to `Cc1cc(C)c(CNC(=O)NCC2CCCN2C)c(=O)[nH]1` (stereo not given), the Percent Effect was 26.6%.

As to `Cc1ccc(C(=O)N2CCCC(NC(=O)C(C)C)C2)c(O)c1` (stereo not given), the Percent Effect came to 7.56%.

As to `CC(C)(C)C(O)CN1CCN(C(=O)c2cccc3[nH]ncc23)CC1` (stereo not given), the Percent Effect is -5.59%.

As for `CCN(C)c1ncnc2c1CCN(Cc1csc(C)n1)CC2`, the Percent Effect was -3.16%.

In the case of `O=C(COCc1ccccc1Cl)N1CCCC(n2cccn2)C1` (stereo not given), the Percent Effect came to 20%.

As for `O=C(NCCn1ccc(-c2ccccn2)n1)c1ccncc1`, the Percent Effect was -58.6%.

With `CN(C(=O)NCc1ccncc1)C1CCN(c2ccccc2)C1=O` (stereo not given), the Percent Effect was -7.78%.

As to `Cc1noc(C2CCN(C(=O)CCNS(C)(=O)=O)CC2)n1`, the Percent Effect is -13.5%.

For the molecule `COc1cccc(CNC(=O)CC2CSc3ncc(C)c(=O)n32)c1` (stereo not given), the Percent Effect stood at 6.98%.

Take `O=C(NCCNC(=O)c1scnc1Cl)c1ccccc1`: the Percent Effect was -34.6%.

Take `COc1cccc(N2CCN(C(=O)[C@H](O)C3CCCCC3)CC2=O)c1`: the Percent Effect is -7.11%.

On to `Cc1noc([C@@H]2C[C@H]3OCC[C@H]3N(S(C)(=O)=O)C2)n1`, for which the Percent Effect is -25.2%.

Consider `CC(C)c1cnc(CNc2c(F)cccc2-n2cccn2)o1`, for which the Percent Effect came out at 9.22%.

As for `CCc1ccc(S(=O)(=O)Nc2cc(OC)c(OC)cc2C(=O)O)s1`, the Percent Effect worked out at 27.3%.

In the case of `CCC(=O)N1CCN(Cc2cc(-c3ccncc3)nn2C)CC1`, the Percent Effect is -10.7%.

Consider `CCOc1ccnc(N2CCN(C(=O)c3cccc(C#N)c3)CC2)n1`, for which the Percent Effect was 40.5%.

As for `Cc1cnn(CCC(=O)N2CCCN(c3ncccc3C#N)CC2)c1`, the Percent Effect was -34.1%.

For `O=C1[C@H]2CC[C@H](CN(S(=O)(=O)c3ccccc3)C2)N1Cc1cscn1`, the Percent Effect was -25.8%.

Values taken from ChEMBL document CHEMBL3988442, “University of Dundee, Small-Polar-MMV Screening Library” (2021).
